These results are taken from PubChem BioAssay (NCI).

Common to all, as to assay: NCI-60 one-dose screen, 48 h (100 = growth as untreated, 0 = no growth, -100 = all killed)
What all share (conditions): 10 µM unless noted

Assay [1] relates to SR leukemia.
The subject of assay [2] is OVCAR-8 ovarian.
Assay [3] deals with OVCAR-5 ovarian.
Assay [4] has as its system OVCAR-4 ovarian.
Assay [5] deals with SK-OV-3 ovarian.
Assay [6] relates to IGROV1 ovarian.
Assay [7] deals with OVCAR-3 ovarian.
Assay [8] relates to NCI/ADR-RES ovarian.
For assay [9], the system named is HS 578T breast.
The test system of assay [10] is RPMI-8226 leukemia.

The panel holds about 83,000 compounds, 20% with a hit somewhere; the sample as a whole holds those more often.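 For each line, cells grew in 96-well plates with the test compound present at a single concentration for 48 hours.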 A number with no mark means an inactive call. The source made the active and inactive calls. The calls were made as follows: active = growth percent below 10; inactive = the rest.

For the molecule `COc1cc(NCCCN=C(N)NC(N)=NC(C)C)c2ncccc2c1`, the growth in [1] is 75.2%; in assay [2], 88.5%; in assay [3], 57.6%; in assay [4], 11.3%; in assay [5], 93.7%; in assay [6], -12.8% (active). The growth was 8.99% (active) in assay [7] and 98.8% in assay [8].
For the molecule `CCC#CC[C@H]1C/C=C2/C(=O)C=C[C@@H]2C/C=C\CCCC(=O)O1`, the growth in assay [1] is 5.38% (active); in [2] it was 13.6%; in assay [3], 18.4%; in assay [4] it was 40.1%; in assay [5] it was 26.5%; in assay [6], 7.74% (active). Further, the growth in assay [7] was 6.81% (active); in assay [9], 40.2%; in [8] it was 22.7%.
Consider `CCOC(=O)/C=C\C(=O)NC(N)=O`, for which the growth in [1] is 97.3%; in [2], 104%; in assay [3] it was 113%; in [4] it was 120%; in [5], 95.9%; in [6] it was 104%. Moreover, the values for the growth in assay [7], in [9] and in assay [8] were 110%, 102% and 106%, respectively.
On to `Cc1ccc(S(=O)(=O)N2CCC(C(=O)Nc3ccc(F)cc3F)CC2)cc1`, for which the growth in assay [10] was 86.5%; in [2], 97.8%; in assay [3] it was 98%; in assay [4], 83.7%; in assay [5], 92.3%; in assay [6] it was -38.5% (active). Further, the growth is 91.6% in assay [7], -32.4% (active) in assay [9] and 95.4% in assay [8].
In the case of `Cc1nc2sccn2c1-c1csc(Nc2ccccc2Cl)n1`, the growth in assay [10] was 38.9%; in assay [2], 53%; in assay [3] it was 54.9%; in assay [4] it was 47.3%; in [5] it was 75.9%; in assay [6], 60.5%. For the same molecule, the growth in assay [7] was 47.7%; in assay [8] it was 21.6%.
With `COc1ccc(/C(=N/O)c2cc(OC)c(OC)c(OC)c2)c(OC)c1N`, the growth in [10] was 32%; in assay [2], 40.7%; in assay [3] it was 71.9%; in assay [4], 50%; in assay [5], 35.7%; in [6], 55%. The growth in [7] was 1.89% (active); in assay [9] it was 8.77% (active); in assay [8], 31%.
`O=C(Cc1n[nH]c(=O)c2ccccc12)OCc1c(Cl)cccc1Cl`: the growth in assay [10] is 63.7%; in [2], 102%; in [3], 95.7%; in assay [4], 105%; in [5], 113%; in [6] it was 29.4%. Moreover, the growth in assay [7] was 84.5%; in assay [9], 103%; in assay [8], 82.4%.
As for `O=C(CN1CCN(c2cc3c(cc2F)c(=O)c(C(=O)O)cn3C2CC2)CC1)Nc1ccc(C(=O)/C=C/c2ccc(Cl)cc2)cc1`, the growth was 90.2% in assay [10]; 98% in assay [2]; 115% in assay [3]; 95.4% in assay [4]; 110% in assay [5]; 121% in assay [6]. Also, the growth is 128% in assay [7], 108% in [9] and 111% in assay [8].
As for `COc1cc(NC(=O)CCl)ccc(=O)c1`, the growth in assay [10] is 85.4%; in assay [2], 87.6%; in assay [3], 93.2%; in [4], 75%; in [5], 73.9%; in [6], 58.1%. The growth in assay [7] is 61.1%; in assay [9], 72.2%; in assay [8], 92%.
With `CCC(c1cccc(Br)c1)C(C(=O)O)c1ccc(OC)cc1` (configuration not stated), the growth is 101% in assay [10]; 107% in [2]; 109% in assay [3]; 114% in assay [4]; 107% in assay [5]; 99.3% in assay [6]. Moreover, the growth in [7] was 110%; in assay [9] it was 91.4%; in [8] it was 103%.
Take `O=C(CCC(=O)OC1CCCC1)OC1CCCC1`: the growth in [10] was 95.1%; in [2], 91.6%; in assay [3] it was 98.7%; in [4], 107%; in assay [5] it was 110%; in [6] it was 110%. The values for the growth in assay [7] and in assay [8] were 102% and 105%, respectively.
`Cc1cc(C(=O)CSc2nc3ccccc3c(=O)[nH]2)c(C)n1C`: the growth was 91.6% in assay [10]; 96.4% in assay [2]; 90.8% in assay [3]; 123% in assay [4]; 108% in [5]; -33.9% (active) in [6]. For the same molecule, the values for the growth in assay [7], in [9] and in assay [8] were 91%, -35.7% (active) and 103%, respectively.
Turning to `Cc1cc2c(C(C)C)c(O)c(O)c(C=NCCCCC(=O)O)c2c(O)c1-c1c(C)cc2c(C(C)C)c(O)c(O)c(C=NCCCCC(=O)O)c2c1O`, the growth in assay [10] is 28.8%; in [2], 46.1%; in assay [3] it was 70.9%; in assay [4], 44.2%; in assay [5] it was 63.9%; in assay [6] it was 41.7%. In addition, the growth in [7] is 45.4%; in assay [9], 30.9%; in [8], 74.2%.
For the molecule `CC(=O)N1Cc2ccccc2C(C)Cc2cc(Cl)ccc21` (configuration not stated), the growth is 105% in assay [10]; 109% in assay [2]; 99.1% in assay [3]; 97.9% in assay [4]; 108% in assay [5]; 102% in [6]. Besides, the growth in [7] is 109%; in [8] it was 117%.
Regarding `N#CC1=C(N)OC2=C(C(=O)CCC2)C1c1ccco1` (configuration not stated), the growth was 100% in [10]; 103% in assay [2]; 104% in assay [3]; 106% in [4]; 98.2% in [5]; 107% in assay [6]. Further, the growth in assay [7] was 113%; in [9], 115%; in [8], 103%.
Turning to `COc1ccc(OC)c(NC(=O)c2cc(S(=O)(=O)N3CCc4ccccc43)ccc2OC)c1`, the growth was 82.6% in [10]; 75.5% in assay [2]; 89.8% in [3]; 94.2% in assay [4]; 92.6% in assay [5]; -39.9% (active) in [6]. The growth in assay [7] is 112%; in [9], -43.4% (active); in [8] it was 94.3%.
As to `CCCCNC(=O)NS(=O)(=O)c1ccc(N2N=C(c3ccc(C)cc3C)CC2c2ccc(OC)cc2)cc1` (configuration not stated), the growth is 40.3% in [10]; 62.9% in [2]; 89.6% in assay [3]; 68.4% in [4]; 101% in assay [5]; 98.9% in assay [6]. The growth is 75.2% in assay [7], 87.3% in assay [9] and 45% in [8].
Consider `COc1ccc(/C(=N\O)c2cc(OC)c(OC)c(OC)c2)c(OC)c1N`, for which the growth in assay [10] was 24.2%; in [2], 18%; in assay [3], 47.8%; in [4], 42.9%; in [5], 43%; in assay [6], 46.1%. Further, the growth in assay [7] is -25.1% (active); in [9], 7.51% (active); in assay [8] it was 18.2%.
As for `COC(=O)CCCCN=Cc1c(O)c(O)c(C(C)C)c2cc(C)c(-c3c(C)cc4c(C(C)C)c(O)c(O)c(C=NCCCCC(=O)OC)c4c3O)c(O)c12`, the growth in [10] was 17.7%; in assay [2], 16.4%; in [3] it was 17.8%; in [4] it was 13.7%; in [5], 40.1%; in [6], 26.4%. The figures for the growth in assay [7], in assay [9] and in assay [8] were 14.3%, 9.48% (active) and 52.8%, respectively.
As for `CN(C)c1nc(N)c(N=O)c(N)n1`, the growth in assay [10] was 110%; in assay [2], 114%; in assay [3], 111%; in assay [4] it was 108%; in assay [5], 99.2%; in assay [6], 110%. Also, the growth in assay [7] was 101%; in assay [9], 106%; in [8], 122%.
Take `COC(=O)CCCCCN=Cc1c(O)c(O)c(C(C)C)c2cc(C)c(-c3c(C)cc4c(C(C)C)c(O)c(O)c(C=NCCCCCC(=O)OC)c4c3O)c(O)c12`: the growth in assay [10] was 16.6%; in assay [2] it was 11.4%; in assay [3], 11.3%; in [4], 15.5%; in assay [5], 24%; in assay [6], 25.6%. In addition, the growth was 15.9% in assay [7] and 61.8% in [8].
Take `CCO/C=N/NC(=O)c1ccncc1`: the growth in assay [10] is 108%; in assay [2], 108%; in assay [3] it was 103%; in [4], 109%; in assay [5], 109%; in [6] it was 108%. The growth in assay [7] was 106%; in assay [9], 105%; in assay [8], 111%.
For the molecule `CC1Cc2c(N(C)C)ncnc2N(C)c2ccc(Cl)cc21` (configuration not stated), the growth is 31.3% in [10]; 45.9% in assay [2]; 73.8% in [3]; 49.7% in assay [4]; 46.3% in assay [5]; 57.5% in assay [6]. Besides, the growth in assay [7] was 5.13% (active); in [9] it was -1.26% (active); in assay [8], 25.9%.
Take `CCN(Cc1ccc(CN(CC)C(=O)C(Br)Br)cc1)C(=O)C(Br)Br`: the growth in [10] was 14.2%; in [2] it was 20.4%; in assay [3], 71.1%; in [4], 32.1%; in [5] it was 79.8%; in assay [6], 46.4%. Also, the growth in assay [7] is 8.57% (active); in [9] it was 38.1%; in assay [8], 39.7%.
As for `CCNCc1ccncc1`, the growth in [10] is 98.8%; in [2], 103%; in assay [3], 112%; in assay [4], 97.8%; in [5], 94.7%; in [6], 111%. Further, the growth in [7] was 110%; in [9], 103%; in assay [8], 106%.
`CC(C)C[C@H](NC(=O)[C@H](Cc1ccccc1)n1ccc(N2CCCCC2)cc1=O)B(O)O`: the growth in [10] was -10.5% (active); in assay [2] it was 31.8%; in [3], 39.3%; in [4], 39.3%; in [5] it was 53.9%; in assay [6] it was 46.2%. Also, the growth was -29.3% (active) in assay [7], 22% in assay [9] and 90.3% in assay [8].
Turning to `O=C(NCCCN1CCN(CCCNC(=O)C2CCCCC2)CC1)C1CCCCC1`, the growth in assay [10] is 93.3%; in assay [2], 101%; in assay [3], 104%; in assay [4], 102%; in assay [5] it was 91.6%; in assay [6], 104%. Besides, the growth in assay [7] is 99.3%; in assay [9], 102%; in assay [8], 112%.
As for `CC(Cc1nnc(SCC(=O)Nc2ccc(I)cc2)n1N)c1ccccc1` (configuration not stated), the growth is 59.8% in assay [10]; 95.9% in assay [2]; 84.4% in [3]; 172% in assay [4]; 97.8% in assay [5]; 8.44% (active) in assay [6]. Also, the growth was 111% in [7] and 96% in [8].
For `c1cc(-c2ccc3c(c2)OCO3)n2nccc2n1`, the growth in assay [10] was 97.1%; in assay [2], 98.6%; in assay [3], 94.2%; in assay [4], 98.1%; in [5], 106%; in assay [6], 102%. The growth in assay [7] is 103%; in [8], 107%.
For the molecule `Nc1cc2c(cc1N)-c1cc(N)c(N)cc1C2`, the growth in assay [10] was 95.9%; in [2] it was 103%; in assay [3], 109%; in [4], 108%; in assay [5], 99.2%; in assay [6] it was 97.6%. For the same molecule, the growth in assay [7] is 109%; in assay [9], 94.3%; in assay [8], 111%.
For `Cc1ccc(-c2csc3nc(C)c(CCCl)c(=O)n23)cc1`, the growth in [10] was 83.8%; in assay [2] it was 103%; in assay [3], 107%; in [4], 82.1%; in assay [5], 105%; in [6], 78.8%. Besides, the results for the growth in assay [7], in assay [9] and in [8] were 99.4%, 83% and 105%, respectively.
